Laboratory results: PubChem BioAssay (NCATS)
Values joined by “and” are separate entries in the source; they are usually repeats but may differ in a detail not shown here. Equal values may be shown once. Inconclusive results are not listed. A call without a number means that no potency is given here. Active and inactive are the calls of the source. Unless noted, calls follow the shape of the full dose curve.

How the values were obtained:
[1] = qHTS for Inhibitors of the Functional Ribonucleoprotein Complex (vRNP) of Lassa (LASV) Arenavirus: LASV Primary Screen - GLuc reporter signal (AID 1347082; calls by dose curve; tested in HEK293 reporter line; also: nearly all actives have a fitted effect of over 60% in size)
[2] = qHTS for Inhibitors of the Functional Ribonucleoprotein Complex (vRNP) of Lymphocytic Choriomeningitis Arenaviruses (LCMV): Viability assay - alamar blue signal for LCMV Primary Screen (AID 1347085; calls by dose curve; tested in HEK293 reporter line; also: nearly all actives have a fitted effect of over 80% in size)
[3] = biological target: Nucleoprotein (Lymphocytic choriomeningitis virus (strain Armstrong)) (UniProt P09992); experiment: qHTS for Inhibitors of the Functional Ribonucleoprotein Complex (vRNP) of Lymphocytic Choriomeningitis Arenaviruses (LCMV): LCMV Primary Screen - GLuc reporter signal (AID 1347086); also: nearly all actives have a fitted effect of over 70% in size
[4] = qHTS for Inhibitors of the Functional Ribonucleoprotein Complex (vRNP) of Lassa (LASV) Arenavirus: Viability assay - alamar blue signal for LASV Primary Screen (AID 1347083; calls by dose curve; tested in HEK293 reporter line; also: nearly all actives have a fitted effect of over 80% in size)
Potency is read from the fitted curve at half-maximal effect.

Chain of Nucleoprotein (Lymphocytic choriomeningitis virus (strain Armstrong)) (P09992 whole entry, looked up): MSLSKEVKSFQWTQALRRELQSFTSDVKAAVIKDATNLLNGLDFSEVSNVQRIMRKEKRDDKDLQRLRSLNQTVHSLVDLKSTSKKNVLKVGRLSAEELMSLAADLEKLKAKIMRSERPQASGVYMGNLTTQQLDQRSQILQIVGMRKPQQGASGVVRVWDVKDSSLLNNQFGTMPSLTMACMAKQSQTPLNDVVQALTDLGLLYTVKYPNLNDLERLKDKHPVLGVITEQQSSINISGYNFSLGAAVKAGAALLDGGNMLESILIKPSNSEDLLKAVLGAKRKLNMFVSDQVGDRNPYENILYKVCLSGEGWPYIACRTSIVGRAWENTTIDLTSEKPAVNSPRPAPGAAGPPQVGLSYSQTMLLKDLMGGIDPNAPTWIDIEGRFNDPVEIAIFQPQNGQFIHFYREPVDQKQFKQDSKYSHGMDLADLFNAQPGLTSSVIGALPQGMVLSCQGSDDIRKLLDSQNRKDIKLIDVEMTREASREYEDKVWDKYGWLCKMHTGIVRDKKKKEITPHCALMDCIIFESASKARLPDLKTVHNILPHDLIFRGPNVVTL

## CC(S)C(=O)NCC(=O)O (configuration not stated)
[1]
  Potency: inactive
[2]
  Potency: inactive
[3]
  Potency: inactive

## Cc1c(O)cccc1C(=O)N[C@@H](CSc1ccccc1)[C@H](O)CN1C[C@H]2CCCC[C@H]2C[C@H]1C(=O)NC(C)(C)C
[1]
  Potency: inactive
[4]
  Potency: inactive
[2]
  Potency: inactive
[3]
  Potency: inactive

## C#Cc1cccc(Nc2ncnc3cc(OCCOC)c(OCCOC)cc23)c1
[1]
  Potency: inactive
[4]
  Potency: 7.69 µM (active)
[3]
  Potency: inactive

## CN1CCC[C@@H]1CCO[C@](C)(c1ccccc1)c1ccc(Cl)cc1
[1]
  Potency: inactive
[2]
  Potency: inactive

## CNCC[C@@H](Oc1ccccc1C)c1ccccc1
[1]
  Potency: inactive
[4]
  Potency: inactive
[2]
  Potency: inactive
[3]
  Potency: inactive

## C[C@@H]1CC(=O)NN=C1c1ccc(NN=C(C#N)C#N)cc1
[1]
  Potency: inactive
[4]
  Potency: inactive
[2]
  Potency: inactive
[3]
  Potency: inactive

## CCOC(=O)[C@H](CCc1ccccc1)N[C@@H](C)C(=O)N1Cc2ccccc2C[C@H]1C(=O)O
[1]
  Potency: inactive
[4]
  Potency: inactive
[2]
  Potency: inactive
[3]
  Potency: inactive

## CN1CCN(C2=Nc3cc(Cl)ccc3Nc3ccccc32)CC1
[1]
  Potency: inactive
[4]
  Potency: inactive
[2]
  Potency: inactive
[3]
  Potency: inactive

## CCCN1C[C@H](CSC)C[C@@H]2c3cccc4[nH]cc(c34)C[C@H]21
[1]
  Potency: inactive
[4]
  Potency: inactive
[2]
  Potency: inactive
[3]
  Potency: inactive

## CCC1C(=O)OCC1Cc1cncn1C (configuration not stated)
[1]
  Potency: inactive
[4]
  Potency: inactive
[2]
  Potency: inactive
[3]
  Potency: inactive

## COc1cc(NC(C)CCCN)c2ncccc2c1 (configuration not stated)
[1]
  Potency: inactive
[4]
  Potency: inactive
[2]
  Potency: inactive
[3]
  Potency: inactive

## C=C(c1ccc(C(=O)O)cc1)c1cc2c(cc1C)C(C)(C)CCC2(C)C
[1]
  Potency: inactive
[4]
  Potency: inactive
[2]
  Potency: inactive
[3]
  Potency: inactive

## CCN1CCN(C(=O)N[C@@H](C(=O)N[C@@H]2C(=O)N3C(C(=O)O)=C(CSc4nnnn4C)CS[C@H]23)c2ccc(O)cc2)C(=O)C1=O
[1]
  Potency: inactive
[4]
  Potency: inactive
[2]
  Potency: inactive
[3]
  Potency: inactive

## CC1(CN2CCC(n3c(=O)[nH]c4ccccc43)CC2)OCc2ccccc2-n2cccc21 (configuration not stated)
[1]
  Potency: inactive
[2]
  Potency: inactive
[3]
  Potency: inactive

## CC(C)c1c(C(=O)Nc2ccccc2)c(-c2ccccc2)c(-c2ccc(F)cc2)n1CC[C@@H](O)C[C@@H](O)CC(=O)O
[1]
  Potency: inactive
[4]
  Potency: inactive
[3]
  Potency: inactive

## CN1C[C@H]2c3ccccc3Oc3ccc(Cl)cc3[C@@H]2C1
[1]
  Potency: inactive
[4]
  Potency: inactive
[3]
  Potency: inactive

## CNS(=O)(=O)Cc1ccc2[nH]cc(CCN(C)C)c2c1
[1]
  Potency: inactive
[4]
  Potency: inactive
[3]
  Potency: inactive

## COC1=CC(=O)C[C@@H](C)[C@]12Oc1c(Cl)c(OC)cc(OC)c1C2=O
[1]
  Potency: inactive
[2]
  Potency: inactive

## CC[C@H](C)C(=O)O[C@H]1C[C@@H](C)C=C2C=C[C@H](C)[C@H](CC[C@@H]3C[C@@H](O)CC(=O)O3)[C@H]21
[1]
  Potency: inactive
[4]
  Potency: inactive
[3]
  Potency: inactive

## CC(C)(O)c1ccccc1CC[C@@H](SCC1(CC(=O)O)CC1)c1cccc(/C=C/c2ccc3ccc(Cl)cc3n2)c1
[1]
  Potency: inactive
[4]
  Potency: inactive
[2]
  Potency: inactive
[3]
  Potency: inactive

## CNC(=O)c1cc(Oc2ccc(NC(=O)Nc3ccc(Cl)c(C(F)(F)F)c3)cc2)ccn1
[1]
  Potency: 38.5 µM (active)
[2]
  Potency: 17.2 µM (active)

## Cc1ccccc1C(OCCN(C)C)c1ccccc1 (configuration not stated)
[1]
  Potency: inactive
[4]
  Potency: inactive
[2]
  Potency: inactive
[3]
  Potency: inactive

## Cn1cnc([N+](=O)[O-])c1Sc1ncnc2nc[nH]c12
[1]
  Potency: inactive
[4]
  Potency: 50.1 µM (active)
[3]
  Potency: inactive

## O=C1NC(=O)C(c2ccccc2)(c2ccccc2)N1
[1]
  Potency: inactive
[4]
  Potency: inactive
[2]
  Potency: inactive
[3]
  Potency: inactive

## C[C@@H]1[C@@H](CC(C[C@H]2O[C@@H]3O[C@]4(C)CC[C@@H]5[C@H](C)CC[C@@H]([C@H]2C)[C@@]35OO4)C[S+](=O)([O-])c2ccc(COC(=O)N(C)C)cc2)O[C@@H]2O[C@]3(C)CC[C@H]4[C@H](C)CC[C@@H]1[C@@]24OO3 (some centres not stated)
[2]
  Potency: inactive
[3]
  Potency: inactive

## Cc1sc2c(c1C)C(c1ccc(Cl)cc1)=N[C@@H](CC(=O)OC(C)(C)C)c1nnc(C)n1-2
[4]
  Potency: 2.43 µM (active)
[2]
  Potency: 1.09 µM (active)
[3]
  Potency: 0.385 µM (active)

## O=C1Cc2cc(CCN3CCN(c4nsc5ccccc45)CC3)c(Cl)cc2N1
[4]
  Potency: inactive
[2]
  Potency: inactive
[3]
  Potency: inactive

## O=C1c2c(O)ccc(O)c2C(=O)c2c(NCCNCCO)ccc(NCCNCCO)c21
[4]
  Potency: 685 nM (active) and 891 nM (active) and 1.78 µM (active)
[2]
  Potency: 1.37 µM (active) and 1.26 µM (active)
[3]
  Potency: 4.32 µM (active)

## CCOC(=O)C1(c2ccccc2)CCN(CCC(C#N)(c2ccccc2)c2ccccc2)CC1
[4]
  Potency: inactive

## NC12CC3CC(CC(C3)C1)C2
[1]
  Potency: inactive
[2]
  Potency: inactive
[3]
  Potency: inactive
